Assay results reported in the supplement of paper PMC10849652.
The full data set covers some 7,900 targets. This sample favours those with a hit. About 0.6% of all pairs of compound and target were hits.

How the values were obtained:
Experiment in all cases: log2 fold change, soluble protein after heating vs DMSO (PISA); higher = thermal stabilisation; K562 cells, 10 uM, 30 min; active = over 0.2 and 3.5 SD of the protein, either way, in both replicates (recomputed)
erlotinib = compound: C#Cc1cccc(Nc2ncnc3cc(OCCOC)c(OCCOC)cc23)c1 [erlotinib]
Summary of the method: (§1)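 Aliquots of K562 cells (2×10^6 cells/mL) treated with 10 μM compound for 30 min were heated for 3 min over 48°C-58°C. After pooling and extraction in PBS with 0.5% NP-40 at 4°C, soluble protein from a 21,000xg, 90 min spin was quantified by TMTpro 16plex LC-MS/MS with channel sums equalised. Thermal stability is expressed against control samples, from duplicates, as a log2 fold change.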

[1] = compound: C/C(=N\NC(=O)C1=CC(=CC=C1)S(=O)(=O)N2CCOCC2)/C3=C(C=CC(=C3)Cl)O
Summary of the method: as §1

[2] = compound: C1=CC(=C(C=C1Cl)C2=NC3=NC=CN=C3C(=N2)NC4=CC=NC=C4)F
Summary of the method: as §1

[3] = compound: C1=CC(=CC=C1C2=NC3=C(N2)C=C(C=C3)C(=O)N)OC4=CC=C(C=C4)Cl
Summary of the method: as §1

[4] = compound: C1=CC2=C(C=CC(=C2)/C=C\3/C(=O)NC(=NCC4=CC=CS4)S3)N=C1
Summary of the method: as §1

[5] = compound: C1=CC2=NC=CN=C2C=C1/C=C/3\C(=O)NC(=O)S3
Summary of the method: as §1

[6] = compound: C1=CC=C(C=C1)C2=NC(=C(N2)C3=CC=NC=C3)C4=CC(=C(C=C4)Cl)O
Summary of the method: as §1

[7] = compound: C1=CC=C2C(=C1)C3=NNC4=CC=CC(=C43)C2=O
Summary of the method: as §1

[8] = compound: C1CCN(C1)C(=O)NC2=CC=CC(=C2)NC3=NC=C(C(=N3)NCCC4=CN=CN4)Br
Summary of the method: as §1

[9] = compound: C1CN(CCC1(CC2=CC=C(C=C2)Cl)N)C3=NC=NC4=C3C=CN4
Summary of the method: as §1

Sequence of UniProt Q06481 (Q06481 whole entry, looked up): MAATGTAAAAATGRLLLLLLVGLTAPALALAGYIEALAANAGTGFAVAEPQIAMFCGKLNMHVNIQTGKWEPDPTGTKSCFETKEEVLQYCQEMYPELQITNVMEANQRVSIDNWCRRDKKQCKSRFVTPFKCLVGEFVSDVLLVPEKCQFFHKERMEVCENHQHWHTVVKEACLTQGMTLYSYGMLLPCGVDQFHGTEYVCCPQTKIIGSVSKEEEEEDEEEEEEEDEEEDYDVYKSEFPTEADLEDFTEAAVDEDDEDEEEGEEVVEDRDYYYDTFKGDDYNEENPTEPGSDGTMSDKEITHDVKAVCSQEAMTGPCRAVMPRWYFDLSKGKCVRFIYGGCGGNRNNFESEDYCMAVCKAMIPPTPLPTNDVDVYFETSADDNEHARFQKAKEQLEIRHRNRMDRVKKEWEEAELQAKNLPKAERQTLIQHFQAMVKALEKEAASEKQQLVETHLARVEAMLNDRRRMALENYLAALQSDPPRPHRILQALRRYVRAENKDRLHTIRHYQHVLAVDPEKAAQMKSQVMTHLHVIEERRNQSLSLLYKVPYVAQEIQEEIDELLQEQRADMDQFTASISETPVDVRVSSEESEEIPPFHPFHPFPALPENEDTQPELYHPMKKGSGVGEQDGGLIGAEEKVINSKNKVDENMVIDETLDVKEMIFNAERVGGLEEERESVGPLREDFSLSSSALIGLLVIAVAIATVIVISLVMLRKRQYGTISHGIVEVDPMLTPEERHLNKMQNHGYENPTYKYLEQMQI
Sequence of UniProt Q96P47 (Q96P47 whole entry, looked up): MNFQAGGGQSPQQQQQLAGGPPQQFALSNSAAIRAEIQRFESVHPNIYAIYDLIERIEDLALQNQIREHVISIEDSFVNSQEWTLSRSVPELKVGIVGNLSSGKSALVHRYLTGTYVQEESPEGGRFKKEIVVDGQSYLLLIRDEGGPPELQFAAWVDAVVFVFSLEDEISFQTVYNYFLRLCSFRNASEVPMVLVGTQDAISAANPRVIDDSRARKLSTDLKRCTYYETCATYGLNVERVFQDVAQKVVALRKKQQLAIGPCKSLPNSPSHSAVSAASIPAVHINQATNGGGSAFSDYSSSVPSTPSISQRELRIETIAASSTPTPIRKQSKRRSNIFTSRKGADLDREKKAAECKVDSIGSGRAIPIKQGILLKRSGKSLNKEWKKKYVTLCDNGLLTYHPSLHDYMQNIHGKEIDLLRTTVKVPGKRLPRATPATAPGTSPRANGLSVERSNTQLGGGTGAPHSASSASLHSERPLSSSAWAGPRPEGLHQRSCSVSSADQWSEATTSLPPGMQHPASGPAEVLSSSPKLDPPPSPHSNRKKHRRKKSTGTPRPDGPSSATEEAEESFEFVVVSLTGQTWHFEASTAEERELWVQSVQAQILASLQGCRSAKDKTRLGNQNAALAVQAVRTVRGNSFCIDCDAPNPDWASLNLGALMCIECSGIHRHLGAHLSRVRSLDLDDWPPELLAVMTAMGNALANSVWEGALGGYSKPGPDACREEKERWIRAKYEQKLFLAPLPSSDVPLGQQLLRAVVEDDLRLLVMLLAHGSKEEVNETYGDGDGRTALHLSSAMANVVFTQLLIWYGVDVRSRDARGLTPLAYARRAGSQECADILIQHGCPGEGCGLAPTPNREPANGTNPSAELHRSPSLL
Sequence of UniProt O95573 (O95573 whole entry, looked up): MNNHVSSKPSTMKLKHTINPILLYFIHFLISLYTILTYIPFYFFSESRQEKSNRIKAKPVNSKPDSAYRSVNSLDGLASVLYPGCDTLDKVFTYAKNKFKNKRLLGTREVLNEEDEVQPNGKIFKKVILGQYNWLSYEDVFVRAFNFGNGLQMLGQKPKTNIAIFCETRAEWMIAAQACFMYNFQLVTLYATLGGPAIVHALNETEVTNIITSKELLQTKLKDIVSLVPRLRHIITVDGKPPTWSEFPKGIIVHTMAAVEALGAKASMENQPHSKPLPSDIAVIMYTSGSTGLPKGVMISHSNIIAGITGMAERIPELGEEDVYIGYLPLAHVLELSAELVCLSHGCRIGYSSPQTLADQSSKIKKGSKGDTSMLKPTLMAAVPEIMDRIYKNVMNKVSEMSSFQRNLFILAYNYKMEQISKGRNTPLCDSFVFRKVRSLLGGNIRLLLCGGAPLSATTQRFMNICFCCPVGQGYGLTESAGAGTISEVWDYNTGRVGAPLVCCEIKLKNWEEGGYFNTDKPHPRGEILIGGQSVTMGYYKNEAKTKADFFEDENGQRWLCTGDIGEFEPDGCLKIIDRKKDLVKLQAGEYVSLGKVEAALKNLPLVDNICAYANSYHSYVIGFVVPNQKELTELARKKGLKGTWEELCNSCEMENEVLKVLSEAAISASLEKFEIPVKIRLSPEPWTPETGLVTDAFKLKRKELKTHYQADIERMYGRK
Sequence of UniProt Q8NFV4 (Q8NFV4 whole entry, looked up): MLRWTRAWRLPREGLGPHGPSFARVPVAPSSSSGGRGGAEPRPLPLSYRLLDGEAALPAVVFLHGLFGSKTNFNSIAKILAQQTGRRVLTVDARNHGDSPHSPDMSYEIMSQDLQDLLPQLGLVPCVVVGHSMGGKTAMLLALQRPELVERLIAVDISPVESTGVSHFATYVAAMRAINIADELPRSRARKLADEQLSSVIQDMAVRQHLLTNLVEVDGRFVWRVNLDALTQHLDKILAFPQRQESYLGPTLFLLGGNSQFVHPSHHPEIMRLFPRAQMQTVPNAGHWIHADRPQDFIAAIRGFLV
Sequence of UniProt P30043 (P30043 whole entry, looked up): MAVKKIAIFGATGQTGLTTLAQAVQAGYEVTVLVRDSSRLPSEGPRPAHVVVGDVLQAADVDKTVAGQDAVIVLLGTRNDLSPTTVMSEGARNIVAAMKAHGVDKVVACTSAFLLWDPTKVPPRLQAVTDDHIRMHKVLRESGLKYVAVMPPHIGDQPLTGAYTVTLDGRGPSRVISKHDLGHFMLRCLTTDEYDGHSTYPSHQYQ
Sequence of UniProt P36405 (P36405 whole entry, looked up): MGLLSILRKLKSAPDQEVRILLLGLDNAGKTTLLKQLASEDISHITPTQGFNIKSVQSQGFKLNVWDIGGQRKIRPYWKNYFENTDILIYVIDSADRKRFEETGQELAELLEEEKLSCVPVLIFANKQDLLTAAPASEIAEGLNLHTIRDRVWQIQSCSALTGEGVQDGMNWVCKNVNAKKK
Sequence of UniProt O95782 (O95782 whole entry, looked up): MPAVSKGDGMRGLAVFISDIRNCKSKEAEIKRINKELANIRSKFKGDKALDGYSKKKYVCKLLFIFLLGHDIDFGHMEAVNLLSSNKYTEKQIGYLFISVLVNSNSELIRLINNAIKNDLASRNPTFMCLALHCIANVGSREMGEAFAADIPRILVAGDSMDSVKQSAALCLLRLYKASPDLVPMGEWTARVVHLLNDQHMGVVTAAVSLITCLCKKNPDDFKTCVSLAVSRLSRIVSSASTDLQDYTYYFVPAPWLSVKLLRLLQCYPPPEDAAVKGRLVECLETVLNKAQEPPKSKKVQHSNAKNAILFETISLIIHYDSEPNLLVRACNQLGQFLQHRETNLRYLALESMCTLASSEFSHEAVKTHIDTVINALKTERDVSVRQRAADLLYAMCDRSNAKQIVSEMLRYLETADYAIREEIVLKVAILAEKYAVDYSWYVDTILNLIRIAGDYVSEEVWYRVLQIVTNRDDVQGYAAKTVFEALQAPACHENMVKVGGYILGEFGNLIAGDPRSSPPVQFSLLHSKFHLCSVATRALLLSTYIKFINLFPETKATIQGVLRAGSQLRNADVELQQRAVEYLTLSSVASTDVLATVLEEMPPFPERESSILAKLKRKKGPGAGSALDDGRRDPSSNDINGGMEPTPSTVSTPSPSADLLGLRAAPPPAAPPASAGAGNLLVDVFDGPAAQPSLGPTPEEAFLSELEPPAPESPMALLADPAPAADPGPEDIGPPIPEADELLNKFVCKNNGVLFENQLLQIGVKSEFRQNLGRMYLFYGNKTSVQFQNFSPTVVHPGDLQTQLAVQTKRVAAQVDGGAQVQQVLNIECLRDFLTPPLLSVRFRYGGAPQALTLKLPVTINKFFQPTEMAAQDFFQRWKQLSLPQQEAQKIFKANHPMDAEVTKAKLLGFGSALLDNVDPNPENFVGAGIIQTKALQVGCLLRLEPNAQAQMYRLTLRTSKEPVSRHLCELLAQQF
Sequence of UniProt Q8WUW1 (Q8WUW1 whole entry, looked up): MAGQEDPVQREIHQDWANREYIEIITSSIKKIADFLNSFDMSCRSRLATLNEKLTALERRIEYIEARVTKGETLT
Sequence of UniProt Q04771 (Q04771 whole entry, looked up): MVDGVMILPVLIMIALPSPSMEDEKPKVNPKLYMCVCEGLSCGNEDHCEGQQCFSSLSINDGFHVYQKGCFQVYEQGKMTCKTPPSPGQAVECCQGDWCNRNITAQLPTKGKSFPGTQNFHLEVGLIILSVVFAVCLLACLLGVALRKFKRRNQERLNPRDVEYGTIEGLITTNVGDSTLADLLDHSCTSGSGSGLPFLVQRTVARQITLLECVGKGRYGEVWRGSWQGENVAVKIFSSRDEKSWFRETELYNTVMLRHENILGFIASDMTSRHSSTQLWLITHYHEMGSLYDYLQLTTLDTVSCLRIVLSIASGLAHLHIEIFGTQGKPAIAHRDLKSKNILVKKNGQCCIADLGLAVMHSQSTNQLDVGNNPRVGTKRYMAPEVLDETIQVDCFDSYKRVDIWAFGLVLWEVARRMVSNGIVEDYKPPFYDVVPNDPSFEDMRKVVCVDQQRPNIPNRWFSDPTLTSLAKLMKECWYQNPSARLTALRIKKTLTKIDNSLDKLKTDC
Sequence of UniProt Q96F25 (Q96F25 whole entry, looked up): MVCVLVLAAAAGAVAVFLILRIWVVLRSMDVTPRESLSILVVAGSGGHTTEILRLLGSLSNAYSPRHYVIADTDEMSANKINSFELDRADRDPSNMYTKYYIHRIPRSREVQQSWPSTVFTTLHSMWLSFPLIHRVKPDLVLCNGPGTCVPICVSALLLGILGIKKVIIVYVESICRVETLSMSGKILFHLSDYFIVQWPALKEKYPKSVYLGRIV

Target | log2 fold change (erlotinib) | log2 fold change [1] | log2 fold change [2] | log2 fold change [3] | log2 fold change [4] | log2 fold change [5] | log2 fold change [6] | log2 fold change [7] | log2 fold change [8] | log2 fold change [9]
ANKRD29 (UniProt Q8N6D5) | 0.243 (inactive) | -0.445 (active) | 0.083 (inactive) | -0.021 (inactive) | 0.223 (inactive) | -0.015 (inactive) | -0.046 (inactive) | 0.098 (inactive) | -0.025 (inactive) | 0.096 (inactive)
BLOC1S3 (UniProt Q6QNY0) | 0.027 (inactive) | -0.009 (inactive) | 0.04 (inactive) | -0.003 (inactive) | 0.093 (inactive) | 0.012 (inactive) | 0.031 (inactive) | -0.052 (inactive) | -0.032 (inactive) | 0.052 (inactive)
AURKA (UniProt O14965) | 0.181 (inactive) | 0.018 (inactive) | -0.055 (inactive) | -0.061 (inactive) | -0.08 (inactive) | -0.028 (inactive) | 0.028 (inactive) | 0.462 (inactive) | 0.707 (active) | -0.313 (inactive)
ARFGEF1 (UniProt Q9Y6D6) | 0.016 (inactive) | 0.025 (inactive) | 0.03 (inactive) | -0.03 (inactive) | 0.016 (inactive) | 0.015 (inactive) | 0.101 (inactive) | 0.051 (inactive) | -0.013 (inactive) | 0.043 (inactive)
B4GALNT1 (UniProt Q00973) | -0.176 (inactive) | -0.006 (inactive) | 0.029 (inactive) | 0.101 (inactive) | 0.124 (inactive) | -0.038 (inactive) | -0.073 (inactive) | -0.189 (inactive) | 0.069 (inactive) | -0.141 (inactive)
AGPAT1 (UniProt Q99943) | 0.04 (inactive) | -0.004 (inactive) | 0.008 (inactive) | -0.014 (inactive) | 0.013 (inactive) | 0.029 (inactive) | -0.015 (inactive) | -0.001 (inactive) | 0.001 (inactive) | 0.048 (inactive)
AGO1 (UniProt Q9UL18) | 0.031 (inactive) | -0.061 (inactive) | 0.05 (inactive) | -0.091 (inactive) | 0.032 (inactive) | 0.005 (inactive) | 0.01 (inactive) | -0.08 (inactive) | -0.008 (inactive) | 0.046 (inactive)
BAIAP2 (UniProt Q9UQB8) | 0.033 (inactive) | 0.089 (inactive) | 0.012 (inactive) | -0.008 (inactive) | 0.018 (inactive) | 0.017 (inactive) | 0.014 (inactive) | -0.063 (inactive) | -0.101 (inactive) | -0.016 (inactive)
APLP2 (UniProt Q06481) | 0.003 (inactive) | 0.009 (inactive) | -0.023 (inactive) | -0.034 (inactive) | 0.023 (inactive) | 0.004 (inactive) | 0.044 (inactive) | -0.03 (inactive) | -0.047 (inactive) | -0.002 (inactive)
ATP11A (UniProt P98196) | -0.038 (inactive) | 0.015 (inactive) | 0.004 (inactive) | 0.005 (inactive) | -0.038 (inactive) | 0.035 (inactive) | -0.048 (inactive) | -0.085 (inactive) | -0.035 (inactive) | 0.012 (inactive)
AFDN isoform 5 (UniProt P55196) | -0.005 (inactive) | 0.101 (inactive) | 0.021 (inactive) | 0.01 (inactive) | -0.02 (inactive) | 0 (inactive) | 0.012 (inactive) | -0.005 (inactive) | -0.049 (inactive) | 0.038 (inactive)
BRK1 isoform 2 (UniProt Q8WUW1) | -0.115 (inactive) | 0.003 (inactive) | 0.279 (inactive) | 0.04 (inactive) | 0.027 (inactive) | 0.072 (inactive) | 0.051 (inactive) | -0.02 (inactive) | -0.08 (inactive) | -0.037 (inactive)
ATL2 (UniProt Q8NHH9) | -0.004 (inactive) | 0 (inactive) | 0.081 (inactive) | 0.004 (inactive) | 0.049 (inactive) | 0.012 (inactive) | 0.049 (inactive) | 0.014 (inactive) | 0.077 (inactive) | 0 (inactive)
BYSL (UniProt Q13895) | -0.009 (inactive) | 0.014 (inactive) | -0.05 (inactive) | -0.006 (inactive) | -0.046 (inactive) | 0.027 (inactive) | -0.018 (inactive) | 0.075 (inactive) | -0.042 (inactive) | -0.289 (inactive)
ABHD11 (UniProt Q8NFV4) | 0.03 (inactive) | -0.041 (inactive) | 0.078 (inactive) | -0.033 (inactive) | 0.113 (inactive) | -0.067 (inactive) | 0.045 (inactive) | 0.043 (inactive) | -0.079 (inactive) | 0.01 (inactive)
ACSL3 (UniProt O95573) | -0.005 (inactive) | 0.055 (inactive) | 0.092 (inactive) | 0.351 (active) | 0.078 (inactive) | 0.031 (inactive) | 0.06 (inactive) | 0.069 (inactive) | -0.005 (inactive) | 0.039 (inactive)

Target | log2 fold change (erlotinib) | log2 fold change [1] | log2 fold change [2] | log2 fold change [3] | log2 fold change [4] | log2 fold change [5] | log2 fold change [6] | log2 fold change [7] | log2 fold change [8] | log2 fold change [9]
BLVRB (UniProt P30043) | 0.03 (inactive) | 0.112 (inactive) | 0.237 (active) | -0.031 (inactive) | -0.015 (inactive) | 0.072 (inactive) | 0.042 (inactive) | 0.014 (inactive) | 0.001 (inactive) | 0.056 (inactive)
ALG14 (UniProt Q96F25) | 0.111 (inactive) | 0.018 (inactive) | -0.128 (inactive) | -0.085 (inactive) | 0.084 (inactive) | 0.088 (inactive) | 0.053 (inactive) | 0.002 (inactive) | -0.061 (inactive) | 0.014 (inactive)
BRAP (UniProt Q7Z569) | 0.114 (inactive) | 0.09 (inactive) | 0.022 (inactive) | 0.012 (inactive) | 0.001 (inactive) | 0.032 (inactive) | 0.172 (inactive) | -0.023 (inactive) | -0.07 (inactive) | -0.059 (inactive)
ANP32E (UniProt Q9BTT0) | 0.211 (inactive) | 0.038 (inactive) | 0.114 (inactive) | -0.062 (inactive) | 0.027 (inactive) | -0.025 (inactive) | 0 (inactive) | -0.014 (inactive) | -0.026 (inactive) | -0.084 (inactive)
ACBD6 (UniProt Q9BR61) | 0.056 (inactive) | -0.031 (inactive) | 0.134 (inactive) | 0.108 (inactive) | 0.007 (inactive) | 0.011 (inactive) | -0.078 (inactive) | 0.073 (inactive) | -0.186 (inactive) | -0.216 (inactive)
ACOX3 (UniProt O15254) | 0.158 (inactive) | -0.157 (inactive) | -0.068 (inactive) | 0.007 (inactive) | -0.122 (inactive) | -0.026 (inactive) | – | 0.071 (inactive) | 0.153 (inactive) | 0.054 (inactive)
BAP1 (UniProt Q92560) | 0.182 (inactive) | -0.013 (inactive) | -0.142 (inactive) | -0.048 (inactive) | -0.128 (inactive) | 0.06 (inactive) | -0.104 (inactive) | -0.05 (inactive) | -0.078 (inactive) | -0.088 (inactive)
APAF1 (UniProt O14727) | 0.207 (inactive) | 0.066 (inactive) | -0.073 (inactive) | 0.141 (inactive) | 0.016 (inactive) | – | 0.037 (inactive) | 0.011 (inactive) | – | –
BRD8 isoform 2 (UniProt Q9H0E9) | 0.157 (inactive) | 0.016 (inactive) | 0.029 (inactive) | 0.082 (inactive) | 0.035 (inactive) | 0.055 (inactive) | -0.152 (inactive) | -0.044 (inactive) | -0.027 (inactive) | 0.021 (inactive)
BSCL2 isoform 4 (UniProt Q96G97) | -0.024 (inactive) | 0.088 (inactive) | -0.016 (inactive) | 0.052 (inactive) | 0.06 (inactive) | -0.012 (inactive) | – | -0.045 (inactive) | 0.045 (inactive) | -0.001 (inactive)
AIFM2 (UniProt Q9BRQ8) | -0.038 (inactive) | 0.045 (inactive) | -0.001 (inactive) | 0.064 (inactive) | -0.025 (inactive) | -0.032 (inactive) | 0.041 (inactive) | 0.172 (inactive) | -0.045 (inactive) | 0.064 (inactive)
ARL3 (UniProt P36405) | -0.009 (inactive) | 0.007 (inactive) | 0.033 (inactive) | -0.037 (inactive) | 0.046 (inactive) | 0.007 (inactive) | 0.019 (inactive) | -0.015 (inactive) | -0.026 (inactive) | 0.041 (inactive)
AP2A1 (UniProt O95782) | -0.019 (inactive) | 0.012 (inactive) | -0.035 (inactive) | 0.003 (inactive) | -0.041 (inactive) | 0.003 (inactive) | 0.057 (inactive) | -0.381 (active) | -0.527 (active) | -0.038 (inactive)
AGAP3 isoform 4 (UniProt Q96P47) | 0.11 (inactive) | 0 (inactive) | -0.078 (inactive) | -0.062 (inactive) | 0.017 (inactive) | 0.183 (inactive) | -0.024 (inactive) | -0.082 (inactive) | -0.075 (inactive) | 0.127 (inactive)
ACVR1 (UniProt Q04771) | -0.101 (inactive) | -0.051 (inactive) | 0.021 (inactive) | 0.031 (inactive) | -0.021 (inactive) | – | – | 0.136 (inactive) | -0.326 (inactive) | 0.035 (inactive)
AFG1L (UniProt Q8WV93) | 0.053 (inactive) | 0 (inactive) | 0.076 (inactive) | -0.083 (inactive) | 0.065 (inactive) | 0.041 (inactive) | -0.204 (inactive) | -0.042 (inactive) | 0.058 (inactive) | -0.004 (inactive)
